Data published in PubChem BioAssay (NCI).
This is part of a sample that, as a whole, favours compounds with a hit. Of some 83,000 tested, about 20% had one in any assay.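 48-hour exposure, single concentration, 96-well plates; percent growth endpoint where 0 means no net growth. Active: below 10.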 A number with no mark means an inactive call. Active and inactive are the calls of the source.

Key:
Test in all cases: NCI-60 one-dose screen, 48 h (100 = growth as untreated, 0 = no growth, -100 = all killed)
NCI-H23 lung = settings: 10 µM unless noted
NCI-H322M lung = settings: 10 µM unless noted
HOP-62 NSCLC = settings: 10 µM unless noted
NCI-H522 lung = settings: 10 µM
A549/ATCC NSCLC = settings: 10 µM unless noted
786-0 renal = settings: 10 µM unless noted
COLO 205 colon = settings: 10 µM unless noted
NCI-H460 lung = settings: 10 µM unless noted
HOP-92 NSCLC = settings: 10 µM unless noted
NCI-H226 lung = settings: 10 µM

SMILES | growth (NCI-H23 lung) [%] | growth (NCI-H322M lung) [%] | growth (HOP-62 NSCLC) | growth (NCI-H522 lung) | growth (A549/ATCC NSCLC) [%] | growth (786-0 renal) | growth (COLO 205 colon) | growth (NCI-H460 lung) | growth (HOP-92 NSCLC) | growth (NCI-H226 lung) [%]
Cc1c(NCC(=O)Nc2nc3ccccc3[nH]2)c(=O)n(-c2ccccc2)n1C | 94.9 | 105 | 107% | 100% | 97 | 104% | 110% |  |  | 
CN1CCN(C)c2cncc(Br)c2C1=O | 101 |  | 110% | 93.5% | 104 |  | 108% | 105% | 91.8% | 
O=C1NC(=S)S/C1=C\c1cccc([N+](=O)[O-])c1 | 89.6 | 132 | 114% | 107% | 103 | 91.5% | 110% |  |  | 
O=C(CCc1nnc2sc(-c3ccccc3)nn12)c1nc2ccccc2[nH]1 | 79.7 |  | 100% | 91.2% | 99.3 | 103% | 114% | 99.8% | 49.1% | 
CCCCc1ccc(NC(=O)C(F)(F)F)cc1 | 106 |  | 102% | 82% | 102 | 91.8% | 107% | 108% | 104% | 
COc1ccc(-c2csc3c2-n2cccc2C3=O)cc1O | 11.7 | 17.5 | 31.3% | -22.5% (active) | 11.9 | 1.66% (active) | 72.3% |  |  | 
CCCCc1ccc(C(O)(CCN2CC3CCC(CC3)C2)c2ccccc2)cc1 (stereo unspecified) | 87.7 |  | 106% | 84.2% | 96.2 | 85.9% | 80.9% | 107% | 75.4% | 
FC(F)(F)c1ccc2c(c1)n1cnnc1c1nncn21 | 103 |  | 113% | 97.1% |  | 101% | 111% |  | 88.7% | 
COC(=O)C1C2CC3c4[nH]c5cc(OC)ccc5c4CCN3CC2CC(OC2CCCCO2)C1OC (stereo unspecified) | 98.9 | 102 | 108% | 93.6% | 95.7 | 101% | 109% |  |  | 
COc1ccc(/C=C(\C#N)c2cc3ccccc3n2C)cc1 | 39.4 | 48.3 |  |  | 27.2 | 32.9% | -17.8% (active) | 6.08% (active) | 76.5% | 
O=C1C(OCCOc2ccccc2)=C(OCCOc2ccccc2)C(=O)c2ccccc21 | 16.3 | 60.3 | 56.4% |  | 17.4 | 100% | 102% |  |  | 
Clc1ccc(C2=Nc3cccc4cccc(c34)N2)cc1Cl | 76.9 | 103 |  | 62% | 99.6 | 111% | 100% | 100% | 92.9% | 
c1ccc2c(c1)oc1cc3c(cc12)nnc1cccn13 |  | 90.9 | 116% | 96.7% | 97.1 | 121% |  | 112% | 120% | 98.5
COc1cccc(C2CC(=O)Nc3cc4c(cc32)OCO4)c1OC (stereo unspecified) | 92.3 | 88.3 | 98.2% | 87.4% | 89.8 | 114% | 107% |  |  | 
Clc1ccc(Nc2nc(Nc3ccccc3)nc(Nc3ccc(-c4cc(-c5ccc(Cl)cc5)on4)cc3)n2)cc1 | 72.2 | 77.6 | 75.6% | 26.2% | 38.9 | 53.9% | 69.8% |  |  | 
Cc1cc(NS(=O)(=O)c2ccc(NC(=O)COc3ccc(-c4cc5ccccc5[nH]4)cc3)cc2)no1 | 22.4 |  | -11.3% (active) | 20.8% | 30.1 | 2.3% (active) | -50.5% (active) | 9.1% (active) | 5.04% (active) | 
O=c1onc(-c2ccccc2)c2ccccc12 | 104 |  | 117% | 101% | 109 | 105% | 119% | 109% | 95.4% | 
FC(F)(F)Oc1ccc2c(c1)C[C@H]1C[C@@H](c3ccoc3)N2O1 | 96.5 | 117 |  |  | 92.1 | 105% | 110% | 114% | 82.8% | 
